# “And” between values parts separate entries of the source, which are not always exact repeats. Equal entries are not always repeated. Out of some 5,500 compounds screened, about 2,000 (36%) were called active. Inconclusive results (about 18%) are left out. This is one part of the list. Unmarked numbers belong to inactive results. No stated cut-off is given here; in the data, active means normalized growth mostly below about 0.91 (no sharp cut-off); inconclusive means no clear call, values can overlap the other calls; inactive means mostly above about 0.92.
# Assay: chemical genetic growth profiling, strain panel (AID 1159580);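 further: tested at 20 µM; growth read once vehicle control cultures reached saturation at 30 °C; 1 = growth at the plate median or of vehicle wells; lower values mean less growth of the strain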
# Settings: S. cerevisiae deletion strains, growth OD
smiles,measurement,setting,value
CS(=O)(=O)OCCCCOS(C)(=O)=O,normalized growth,"locus YAL013W, strain DEP1, active compounds read low",0.954
same,normalized growth,"locus YAL021C, strain ccr4, active compounds read low",0.999
same,normalized growth,"locus YAL026C, strain drs2, active compounds read low",1.02
same,normalized growth,"locus YAL030W, strain snc1, active compounds read low",1.03
same,normalized growth,"locus YBL061C, strain skt5, active compounds read low",1.01
same,normalized growth,"locus YBR009C, strain hhf1, active compounds read low",1.11 [resistant] (active)
same,normalized growth,"locus YBR021W, strain FUR4, active compounds read low",1.01
same,normalized growth,"locus YBR023C, strain chs3, active compounds read low",1.01
same,normalized growth,"locus YBR171W, strain sec66, active compounds read low",1.03
same,normalized growth,"locus YBR229C, strain ROT2, active compounds read low",0.994
same,normalized growth,"locus YBR231C, strain swc5, active compounds read low",0.993
same,normalized growth,"locus YBR279W, strain paf1, active compounds read low",1.01
same,normalized growth,"locus YCL011C, strain gbp2, active compounds read low",1.04
same,normalized growth,"locus YCL016C, strain dcc1, active compounds read low",1.05
same,normalized growth,"locus YCL029C, strain bik1, active compounds read low",0.956
same,normalized growth,"locus YCL069W, strain vba3, active compounds read low",1.03
same,normalized growth,"locus YCR088W, strain abp1, active compounds read low",1.02
same,normalized growth,"locus YDL005C, strain med2, active compounds read low",1.01
same,normalized growth,"locus YDL035C, strain GPR1, active compounds read low",1.02
same,normalized growth,"locus YDL040C, strain nat1, active compounds read low",1
same,normalized growth,"locus YDL074C, strain BRE1, active compounds read low",0.901
same,normalized growth,"locus YDL101C, strain DUN1, active compounds read low",0.948
same,normalized growth,"locus YDL185W, strain tfp1, active compounds read low",0.918
same,normalized growth,"locus YDL192W, strain arf1, active compounds read low",0.942
same,normalized growth,"locus YDR001C, strain nth1, active compounds read low",1.01
same,normalized growth,"locus YDR069C, strain doa4, active compounds read low",1.02
same,normalized growth,"locus YDR101C, strain arx1, active compounds read low",0.961
same,normalized growth,"locus YDR137W, strain rgp1, active compounds read low",1.03
same,normalized growth,"locus YDR159W, strain sac3, active compounds read low",0.996
same,normalized growth,"locus YDR162C, strain NBP2, active compounds read low",0.961
same,normalized growth,"locus YDR195W, strain ref2",0.973
same,normalized growth,"locus YDR297W, strain sur2, active compounds read low",1.05
same,normalized growth,"locus YDR318W, strain mcm21, active compounds read low",0.962
same,normalized growth,"locus YDR334W, strain swr1, active compounds read low",1.01
same,normalized growth,"locus YDR335W, strain msn5, active compounds read low",1.04
same,normalized growth,"locus YDR388W, active compounds read low",0.963
same,normalized growth,"locus YDR392W, strain spt3, active compounds read low",1.04
same,normalized growth,"locus YDR502C, strain sam2, active compounds read low",0.973
same,normalized growth,"locus YEL003W, strain gim4, active compounds read low",1.03
same,normalized growth,"locus YEL037C, strain rad23, active compounds read low",1.02
same,normalized growth,"locus YEL061C, strain CIN8 (second series), active compounds read low",1.01
same,normalized growth,"locus YEL061C, strain CIN8, active compounds read low",0.979
same,normalized growth,"locus YER015W, strain faa2, active compounds read low",0.998
same,normalized growth,"locus YER016W, strain bim1, active compounds read low",1.03
same,normalized growth,"locus YER110C, active compounds read low",0.93
same,normalized growth,"locus YER111C, strain swi4, active compounds read low",1.02
same,normalized growth,"locus YER155C, strain BEM2 (second series), active compounds read low",1.02
same,normalized growth,"locus YER155C, strain BEM2, active compounds read low",1
same,normalized growth,"locus YER167W, strain BCK2, active compounds read low",1.01
same,normalized growth,"locus YFR010W, strain ubp6, active compounds read low",0.996
same,normalized growth,"locus YGL078C, strain dbp3, active compounds read low",0.987
same,normalized growth,"locus YGL086W, strain mad1, active compounds read low",0.954
same,normalized growth,"locus YGL167C, strain pmr1, active compounds read low",1.05
same,normalized growth,"locus YGL173C, strain kem1, active compounds read low",1.01
same,normalized growth,"locus YGL227W, strain vid30, active compounds read low",1.02
same,normalized growth,"locus YGL240W, strain doc1, active compounds read low",1.05
same,normalized growth,"locus YGL248W, strain PDE1, active compounds read low",0.95
same,normalized growth,"locus YGL253W, strain hxk2, active compounds read low",1.03
same,normalized growth,"locus YGR078C, strain PAC10, active compounds read low",0.935
same,normalized growth,"locus YGR135W, strain pre9, active compounds read low",0.934
same,normalized growth,"locus YGR252W, strain gcn5, active compounds read low",0.861
same,normalized growth,"locus YHR013C, strain ard1, active compounds read low",1.09
same,normalized growth,"locus YHR027C, strain rpn1, active compounds read low",1
same,normalized growth,"locus YHR030C, strain SLT2, active compounds read low",0.979 and 1
same,normalized growth,"locus YHR079C, strain IRE1 (second series), active compounds read low",0.952
same,normalized growth,"locus YHR079C, strain IRE1, active compounds read low",0.994
same,normalized growth,"locus YHR094C, strain hxt1, active compounds read low",0.981
same,normalized growth,"locus YHR129C, strain ARP1, active compounds read low",0.969
same,normalized growth,"locus YHR142W, strain chs7, active compounds read low",1.07
same,normalized growth,"locus YHR200W, strain rpn10, active compounds read low",0.948
same,normalized growth,"locus YIL066C, strain RNR3, active compounds read low",1
same,normalized growth,"locus YIL073C, strain SPO22, active compounds read low",0.907
same,normalized growth,"locus YIL125W, strain kgd1, active compounds read low",0.981
same,normalized growth,"locus YIR030C, strain dcg1, active compounds read low",0.962
same,normalized growth,"locus YJL092W, strain hpr5, active compounds read low",1.03
same,normalized growth,"locus YJL095W, strain BCK1 (second series), active compounds read low",1.05
same,normalized growth,"locus YJL095W, strain BCK1, active compounds read low",0.833 and 0.987
same,normalized growth,"locus YJL115W, strain asf1, active compounds read low",1.01
same,normalized growth,"locus YJL129C, strain trk1, active compounds read low",0.999
same,normalized growth,"locus YJL134W, strain LCB3, active compounds read low",0.986
same,normalized growth,"locus YJL154C, strain vps35, active compounds read low",1.02
same,normalized growth,"locus YJL164C, strain tpk1, active compounds read low",1.09 [resistant] (active)
same,normalized growth,"locus YJL166W, strain qcr8, active compounds read low",1.01
same,normalized growth,"locus YJL168C, strain set2, active compounds read low",0.955
same,normalized growth,"locus YJL187C, strain SWE1 (second series), active compounds read low",0.933
same,normalized growth,"locus YJL187C, strain SWE1, active compounds read low",1.03
same,normalized growth,"locus YJR043C, strain POL32, active compounds read low",1.01
same,normalized growth,"locus YJR066W, strain TOR1, active compounds read low",0.985
same,normalized growth,"locus YKL009W, strain mrt4, active compounds read low",0.967
same,normalized growth,"locus YKL068W, active compounds read low",0.99
same,normalized growth,"locus YKL085W, strain MDH1 (second series), active compounds read low",0.975
same,normalized growth,"locus YKL085W, strain MDH1, active compounds read low",0.975
same,normalized growth,"locus YKL160W, strain elf1, active compounds read low",1.05
same,normalized growth,"locus YKL190W, strain CNB1, active compounds read low",0.977
same,normalized growth,"locus YKR001C, strain vps1, active compounds read low",0.89 (active)
same,normalized growth,"locus YKR026C, strain gcn3, active compounds read low",1.02
same,normalized growth,"locus YKR091W, strain srl3, active compounds read low",1.03
same,normalized growth,"locus YLL001W, strain dnm1, active compounds read low",1.03
same,normalized growth,"locus YLL026W, active compounds read low",1.03
same,normalized growth,"locus YLL041C, strain sdh2, active compounds read low",1.02
same,normalized growth,"locus YLR027C, strain aat2, active compounds read low",1.04
same,normalized growth,"locus YLR039C, strain RIC1, active compounds read low",0.985
same,normalized growth,"locus YLR058C, strain SHM2, active compounds read low",0.969
same,normalized growth,"locus YLR102C, strain apc9, active compounds read low",0.972
same,normalized growth,"locus YLR113W, strain HOG1, active compounds read low",0.961
same,normalized growth,"locus YLR221C, strain rsa3, active compounds read low",1.07
same,normalized growth,"locus YLR258W, strain gsy2, active compounds read low",1.07
same,normalized growth,"locus YLR262C, strain YPT6 (second series), active compounds read low",1.04
same,normalized growth,"locus YLR262C, strain YPT6, active compounds read low",1.02
same,normalized growth,"locus YLR268W, strain sec22, active compounds read low",0.95
same,normalized growth,"locus YLR320W, strain mms22, active compounds read low",0.999
same,normalized growth,"locus YLR330W, strain CHS5, active compounds read low",0.957
same,normalized growth,"locus YLR342W, strain FKS1 (second series), active compounds read low",1.08
same,normalized growth,"locus YLR342W, strain FKS1, active compounds read low",1.02
same,normalized growth,"locus YLR357W, strain rsc2, active compounds read low",1.05
same,normalized growth,"locus YLR370C, strain arc18, active compounds read low",1.03
same,normalized growth,"locus YLR371W, strain rom2, active compounds read low",0.939
same,normalized growth,"locus YLR384C, strain iki3, active compounds read low",1.01
same,normalized growth,"locus YLR418C, strain cdc73, active compounds read low",0.872
same,normalized growth,"locus YML016C, strain PPZ1, active compounds read low",0.981
same,normalized growth,"locus YML032C, strain rad52, active compounds read low",0.97
same,normalized growth,"locus YML120C, strain ndi1, active compounds read low",1.03
same,normalized growth,"locus YML124C, strain tub3, active compounds read low",0.967
same,normalized growth,"locus YMR058W, strain fet3, active compounds read low",1.01
same,normalized growth,"locus YMR078C, strain ctf18, active compounds read low",0.942
same,normalized growth,"locus YMR125W, strain sto1, active compounds read low",1.03
same,normalized growth,"locus YMR129W, active compounds read low",1.02
same,normalized growth,"locus YMR205C, strain PFK2, active compounds read low",1.01
same,normalized growth,"locus YMR223W, strain ubp8, active compounds read low",0.934
same,normalized growth,"locus YMR231W, strain pep5, active compounds read low",1.02
same,normalized growth,"locus YMR307W, strain GAS1, active compounds read low",0.984
same,normalized growth,"locus YNL067W, strain RPL9B, active compounds read low",0.928
same,normalized growth,"locus YNL071W, strain lat1, active compounds read low",1.01
same,normalized growth,"locus YNL128W, strain TEP1, active compounds read low",0.909
same,normalized growth,"locus YNL153C, strain GIM3, active compounds read low",0.938
same,normalized growth,"locus YNL183C, strain NPR1, active compounds read low",0.932
same,normalized growth,"locus YNL209W, strain ssb2, active compounds read low",1.01
same,normalized growth,"locus YNL233W, strain BNI4, active compounds read low",0.889
same,normalized growth,"locus YNL248C, strain rpa49, active compounds read low",1.06
same,normalized growth,"locus YNL250W, strain rad50, active compounds read low",0.964
same,normalized growth,"locus YNL271C, strain bni1, active compounds read low",0.955
same,normalized growth,"locus YNL298W, strain CLA4, active compounds read low",0.979
same,normalized growth,"locus YNL307C, strain MCK1, active compounds read low",0.963
same,normalized growth,"locus YNL322C, strain KRE1 (second series), active compounds read low",1.04
same,normalized growth,"locus YNR049C, strain mso1, active compounds read low",1.02
same,normalized growth,"locus YNR052C, strain pop2, active compounds read low",0.908 (active)
same,normalized growth,"locus YOL006C, strain TOP1, active compounds read low",0.696
same,normalized growth,"locus YOL012C, strain htz1",0.364
same,normalized growth,"locus YOL147C, strain pex11, active compounds read low",0.972
same,normalized growth,"locus YOR001W, strain rrp6, active compounds read low",1.03
same,normalized growth,"locus YOR061W, strain CKA2, active compounds read low",0.987
same,normalized growth,"locus YOR069W, strain VPS5, active compounds read low",0.986
same,normalized growth,"locus YOR070C, strain gyp1, active compounds read low",1.01
same,normalized growth,"locus YOR080W, strain dia2, active compounds read low",1.05
same,normalized growth,"locus YOR083W, strain WHI5, active compounds read low",1.05
same,normalized growth,"locus YOR106W, strain vam3, active compounds read low",1.03
same,normalized growth,"locus YOR136W, strain idh2, active compounds read low",0.977
same,normalized growth,"locus YOR144C, strain elg1, active compounds read low",0.984
same,normalized growth,"locus YOR184W, strain ser1, active compounds read low",0.989
same,normalized growth,"locus YOR231W, strain MKK1, active compounds read low",1
same,normalized growth,"locus YOR265W, strain rbl2, active compounds read low",1.01
same,normalized growth,"locus YOR270C, strain vph1, active compounds read low",1.07
same,normalized growth,"locus YOR290C, strain snf2, active compounds read low",1.06
same,normalized growth,"locus YOR316C, strain cot1, active compounds read low",0.972
same,normalized growth,"locus YPL051W, strain arl3, active compounds read low",1.02
same,normalized growth,"locus YPL078C, strain atp4, active compounds read low",1.02
same,normalized growth,"locus YPL106C, strain sse1, active compounds read low",1.05
same,normalized growth,"locus YPL240C, strain hsp82, active compounds read low",1.02
same,normalized growth,"locus YPL256C, strain CLN2, active compounds read low",0.99
same,normalized growth,"locus YPR119W, strain clb2, active compounds read low",0.951
same,normalized growth,"locus YPR141C, strain kar3, active compounds read low",0.957
same,normalized growth,"locus YPR163C, strain tif3, active compounds read low",0.962
same,normalized growth,"locus YPR167C, strain met16, active compounds read low",0.975
same,normalized growth,"strain wtn01, active compounds read low",0.953

# Source: PubChem BioAssay AID1159580 (chemical genetic matrix, 2015)
